Experimental data: the supplement of paper PMC10981050
“And” between values parts separate entries of the source, which are not always exact repeats. Identical values can stand only once. Counter-ions that a name gives are not always drawn.

Tests used:
Assay in all cases: cell viability relative to vehicle control; higher = less cytotoxic
Details in all cases: 10 µM
K562 = test system: K562
In short: (§1)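 Mutant clones made by CRISPR editing and their isogenic wild-type counterparts, from four leukaemia lines, were exposed to a single 10 µM dose of each library compound for 48 h. The supernatant was then removed and CellTiter-Glo luminescence was read. Viability was reported as percent of the on-plate vehicle control.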

MARIMO = test system: MARIMO
In short: as §1

MOLM14 = test system: MOLM14
In short: as §1

OCI-AML2 = test system: OCI-AML2
In short: as §1

Compound | cell viability (K562; SRSF2 genotype: SRSF2 P95H/wt) | cell viability (K562; SRSF2 genotype: SRSF2 wt/wt) | cell viability (MARIMO; SRSF2 genotype: SRSF2 P95H/wt) | cell viability (MARIMO; SRSF2 genotype: SRSF2 wt/wt) | cell viability (MOLM14; SRSF2 genotype: SRSF2 P95H/wt) | cell viability (MOLM14; SRSF2 genotype: SRSF2 wt/wt) | cell viability (OCI-AML2; SRSF2 genotype: P95H/wt) | cell viability (OCI-AML2; SRSF2 genotype: wt/wt)
CC(C)=CCCC(C)(O)C1CCC2(C)C1C(O)CC1C3(C)CCC(O)C(C)(C)C3C(OC3OC(CO)C(O)C(O)C3OC3OC(C)C(O)C(O)C3O)CC12C [(20S)Ginsenoside Rg2] | 102% and 108% | 98.7% | 108% | 108% | 104% | 104% | 101% | 115%
COc1ccc(Oc2cc(C)c(-c3csc(NC(=O)c4ccncc4)n3)c(C)c2)cc1 | 43.7% and 37.3% | 36.9% | 37.8% | 37.6% | 42.4% | 25.9% | 47.8% | 32.2%
Cc1ccccc1N1C(=O)c2cc(S(N)(=O)=O)c(Cl)cc2NC1C (stereo unspecified) [Metolazone (Zaroxolyn)] | 104% and 99.9% | 96.7% | 96% | 99.7% | 99.5% | 97% | 101% | 98.3%
O=C(c1ccccc1)C(O)O [Phenylglyoxal hydrate] | 95.7% and 96.9% | 104% | 86.3% | 86.1% | 67.8% | 66% | 81.6% | 100%
Clc1ccc(NN=C(c2ccccc2)c2ccccn2)nc1 | 17.9% and 15.3% | 20% | 3.72% | 0.76% | 1.65% | 0.71% | 5.44% | 3.14%
O=C(/C=C/c1ccccc1)OCc1ccccc1 [Benzyl cinnamate] | 101% and 100% | 103% | 85.5% | 99.6% | 108% | 104% | 92.1% | 93.1%
O=C(COc1cccc2c(=O)[nH]ccc12)c1ccccc1 | 89.7% and 93.9% | 98.9% | 94.6% | 88.4% | 102% | 98.5% | 88% | 84.1%
COc1cccc2c1C(=O)c1c(O)c3c(c(O)c1C2=O)C[C@@](O)(C(=O)CO)C[C@@H]3O[C@H]1C[C@H](N)[C@H](O[C@@H]2CCCCO2)[C@H](C)O1 [Pirarubicin] | 9.97% and 17.9% | 15.8% | 5.07% | 2.51% | 0.15% | 0.13% | 0.2% | 0.51%
CC1(COc2ccc3c(c2)ncn3-c2ccc3cccc(N4CCC(N)CC4)c3n2)COC1 | 84.9% and 68.8% | 71.4% | 5.64% | 16.6% | 5.66% | 1.2% | 14.6% | 13%
COc1ccc(C[C@@H]2c3cc(OC)c(OC)cc3CC[N@+]2(C)CCC(=O)OCCCCCOC(=O)CC[N@@+]2(C)CCc3cc(OC)c(OC)cc3[C@H]2Cc2ccc(OC)c(OC)c2)cc1OC [Cisatracurium besylate (Nimbex)] | 93.3% and 95.8% | 92.4% | 79% | 94% | 70.7% | 93% | 99.5% | 111%
CC(C)OC(=O)[C@H](C)N[P@](=O)(OC[C@H]1O[C@@H](n2ccc(=O)[nH]c2=O)[C@](C)(F)[C@@H]1O)Oc1ccccc1 [Sofosbuvir(PSI-7977)] | 103% and 102% | 95.8% | 98.3% | 111% | 102% | 107% | 94% | 107%
C=C1C(=O)O[C@H]2[C@H]1CC/C(C)=C/CC[C@@]1(C)O[C@@H]21 [Parthenolide ((-)-Parthenolide)] | 18.9% and 9.99% | 26.7% | 8.78% | 8.07% | 1.59% | 0.67% | 0.71% | 0.34%
CC(C)=CCCC(C)(O)C1CCC2(C)C1C(O)CC1C3(C)CCC(OC4OC(CO)C(O)C(O)C4OC4OC(CO)C(O)C(O)C4O)C(C)(C)C3CCC12C [(20R)Ginsenoside Rg3] | 105% and 103% | 99.1% | 107% | 122% | 108% | 109% | 105% | 128%
CC1(C)S[C@@H]2[C@H](NC(=O)Cc3ccccc3)C(=O)N2[C@H]1C(=O)O.CCN(CC)CCOC(=O)c1ccc(N)cc1 [Penicillin G Procaine] | 107% and 104% | 101% | 104% | 118% | 99.7% | 109% | 97.8% | 99.4%
Cc1ncc(CO)c(CO)c1O [Metadoxine] | 99.4% and 100% | 104% | 98.1% | 103% | 101% | 103% | 101% | 114%
C[C@H](CCC(=O)O)[C@H]1CC[C@H]2[C@@H]3[C@H](O)C[C@@H]4C[C@H](O)CC[C@]4(C)[C@H]3CC[C@]12C [Chenodeoxycholic acid] | 97.4% and 101% | 99.7% | 104% | 108% | 100% | 101% | 98.4% | 106%
O=S(=O)(O)NC1CCCCC1 [Cyclamic acid] | 102% and 96.3% | 97.2% | 100% | 111% | 104% | 104% | 94.5% | 110%
CN1C(=O)c2sccc2N(C)c2nc(Nc3ccc(S(N)(=O)=O)cc3)ncc21 | 14% and 30.1% | 63.4% | 22.4% | 25.9% | 5.5% | 3.55% | 8.63% | 10.6%
O=c1[nH]c(=O)n([C@H]2C[C@H](O)[C@@H](CO)O2)cc1/C=C/Br [Brivudine] | 97.4% and 92% | 103% | 101% | 102% | 95.6% | 105% | 99.8% | 107%

Compound | cell viability (K562; SRSF2 genotype: SRSF2 P95H/wt) | cell viability (K562; SRSF2 genotype: SRSF2 wt/wt) | cell viability (MARIMO; SRSF2 genotype: SRSF2 P95H/wt) | cell viability (MARIMO; SRSF2 genotype: SRSF2 wt/wt) | cell viability (MOLM14; SRSF2 genotype: SRSF2 P95H/wt) | cell viability (MOLM14; SRSF2 genotype: SRSF2 wt/wt) | cell viability (OCI-AML2; SRSF2 genotype: P95H/wt) | cell viability (OCI-AML2; SRSF2 genotype: wt/wt)
CC#CC(=O)Nc1ccc2ncnc(Nc3cccc(Br)c3)c2c1 | 7.91% and 17.6% | 20.9% | 34.7% | 35.5% | 0.84% | 1.92% | 1.61% | 6.95%
CN1CC2c3ccccc3Oc3ccc(Cl)cc3C2C1 (stereo unspecified) [Asenapine maleate] | 88.3% and 92.2% | 88.2% | 63% | 78.8% | 88% | 92.6% | 69.9% | 73.2%
C[C@@H]1CC[C@@]2(OC1)O[C@H]1C[C@H]3[C@@H]4CC=C5C[C@@H](O[C@@H]6O[C@H](CO)[C@@H](O)[C@H](O)[C@H]6O[C@@H]6O[C@@H](C)[C@H](O)[C@@H](O)[C@H]6O)CC[C@]5(C)[C@H]4CC[C@]3(C)[C@@]1(O)[C@@H]2C [Polyphyllin VI] | 0.36% and 0.31% | 0.44% | 4.95% | 0.84% | 0.85% | 0.55% | 0.28% | 0.33%
Cc1ccccc1C(=O)Nc1ccc(C(=O)N2CCCC(N(C)C)c3ccccc32)cc1 (stereo unspecified) [Mozavaptan] | 93.3% and 90.1% | 85% | 88.9% | 93.2% | 97.1% | 102% | 95.5% | 97.1%
CC#CC(=O)N1CCC[C@H]1c1nc(-c2ccc(C(=O)Nc3ccccn3)cc2)c2c(N)nccn12 [Acalabrutinib (ACP-196)] | 93.2% and 96.6% | 94.1% | 101% | 113% | 95.4% | 100% | 90.2% | 96.9%
CC[C@@]1(O)C(=O)OCc2c1cc1n(c2=O)Cc2cc3c(CN(C)C)c(O)ccc3nc2-1 [Topotecan] | 20.3% and 28% | 17.5% | 4.92% | 3.84% | 1.67% | 0.8% | 3.47% | 7.65%
CC1CCC2(C(=O)OC3OC(CO)C(O)C(O)C3O)CCC3(C)C(=CCC4C5(C)CCC(OC6OCC(O)C(O)C6O)C(C)(C)C5CCC43C)C2C1(C)O (stereo unspecified) [Ziyu-glycoside I] | 103% and 96.8% | 99.4% | 101% | 99.9% | 107% | 105% | 99% | 100%
Cc1cc(Nc2cc(Cl)nc(Oc3ccc([N+](=O)[O-])cc3)n2)n[nH]1 [Autophinib] | 30.5% and 32.9% | 31.3% | 33.4% | 53.3% | 29.9% | 14.5% | 50% | 47.9%
O=c1c(-c2ccc(O)cc2)coc2cc(O)ccc12 [Daidzein] | 99.3% and 97.8% | 97.8% | 95.4% | 96.9% | 93.4% | 96.7% | 92.9% | 102%
CN1CCN(c2ccc(Nc3ncc4cc(C#N)c(=O)n(C5CCCC5)c4n3)cc2)CC1 | 79.5% and 104% | 87.8% | 60.4% | 58.4% | 17.9% | 16.4% | 21.4% | 29.1%
COCCCN1CCC(NC(=O)c2cc(Cl)c(N)c3c2OCC3)CC1 [Prucalopride] | 86.4% and 82% | 81.5% | 85.9% | 91.6% | 87.3% | 88.9% | 80.5% | 88.7%
COc1cc(O)cc2c1C(=O)C[C@@H](c1ccccc1)O2 [Alpinetin] | 107% and 103% | 96.5% | 101% | 109% | 109% | 110% | 102% | 106%
CCS(=O)(=O)Nc1ccc(Oc2ccc(F)cc2F)c(-c2cn(C)c(=O)c3[nH]ccc23)c1 [ABBV-075 (Mivebresib)] | 20.9% and 13.8% | 33.2% | 7.17% | 9.37% | 1.9% | 1.8% | 7.64% | 13.5%
Cn1nnc(-c2ccc(-c3ccc(N4C[C@H](COP(=O)(O)O)OC4=O)cc3F)cn2)n1 [Tedizolid Phosphate] | 81.5% and 82.6% | 84.9% | 88.8% | 94.5% | 91.8% | 92.3% | 82.3% | 87.8%
CC(=O)OCC(=O)[C@H]1CC[C@H]2[C@@H]3CCC4=CC(=O)CC[C@]4(C)[C@H]3CC[C@]12C [Deoxycorticosterone acetate] | 91.4% and 91.9% | 98.4% | 89.8% | 99% | 89% | 96.2% | 86.1% | 76.2%
CC1(C)CCCC2(C)OC(=O)C=C12 (stereo unspecified) [Dihydroactinidiolide] | 104% and 93.7% | 94.5% | 97.6% | 104% | 93.8% | 99.7% | 91.1% | 104%
Cc1cc2c(C(N)=O)cccc2n1-c1nc2c(c(NCc3ccccc3)n1)COCC2 | 0.8% and 0.75% | 0.74% | 0.6% | 1.05% | 0.36% | 0.42% | 0.35% | 0.49%
CNC[C@@H](O)c1ccc(O)c(O)c1 [L-Adrenaline (Epinephrine)] | 101% and 90% | 96.3% | 104% | 101% | 87.9% | 99.3% | 115% | 104%
